The whole screen tested about 330,000 compounds, of which about 1,500 (0.45%) were called active. Not shown: some 6% with an inconclusive outcome. The list comes from a sample in which actives are over-represented; it also holds similar structures and randomly drawn compounds. Unmarked numbers belong to inactive results. The call rests on the fitted dose curve; tested in A549 cells.
Experiment: qHTS for Stage-Specific Inhibitors of Vaccinia Orthopoxvirus: Venus Reporter Primary qHTS; further: nearly all actives have a fitted effect of over 30% in size
Settings: Vaccinia virus Venus reporter expression, fluorescence; series mostly up to 36.5 µM; activity change, negative = inhibition: at the top concentration
On the % scale 0 is the no-effect control and ±100 the full control effect; potency means the concentration at half of the fitted maximal effect.

Row | SMILES | activity change, negative = inhibition [%] | Potency
1 | O=C(Nc1ccc(Cl)c(C(F)(F)F)c1)C1Cc2c(-c3ccccc3Oc3ccccc3)ccnc2O1 (stereo not drawn) | -1.56 | –
2 | COC(=O)C1(C(=O)OC)C/C=C\CN(S(=O)(=O)c2ccccc2[N+](=O)[O-])CCC1 | 5.58 | –
3 | COc1ccc(OCC(O)CNCCNc2nccc(C(F)(F)F)n2)cc1 (stereo not drawn) | -14.2 | –
4 | COc1ccc(NC(=O)CN2C(=O)NC(C)(c3ccccc3)C2=O)cn1 (stereo not drawn) | -4.42 | –
5 | CCOC(=O)C1=CC[C@@H](c2ccncc2)N(S(=O)(=O)c2ccc(C)cc2)C1 | -22.6 | –
6 | O=C1NC(Nc2nc3ccccc3s2)(C(F)(F)F)C(=O)N1C1CCCCC1 (stereo not drawn) | – | 10 µM (active)
7 | CCOc1cc(N2CCOCC2)c(OCC)cc1NC(=O)COc1cccc(Cl)c1 | -18.9 | –
8 | C#CCOCCOCCOCCNc1nc(N2CCN(C(=O)Cn3cc(CCO)nn3)CC2)nc(N2CCN(C(=O)Cn3cc(CCCN=C(N)N)nn3)CC2)n1 | -1.69 | –
9 | CN1CCc2cc3c(cc2[C@H]1[C@@H]1OC(=O)c2c1ccc1c2OCO1)OCO3 | -15.2 | –
10 | CN(O)C(=S)c1ccccc1 | – | 11.2 µM (active)
11 | CCc1ccc(-c2nn(-c3ccccc3C)cc2C(=O)N2CCN(C3CCS(=O)(=O)C3)CC2)cc1 (stereo not drawn) | -1.86 | –
12 | CCOC(=O)[C@]12CCCC=C1N(CCC1=CCCCC1)C(=O)[C@H](CC(=O)N1CCOCC1)C2 | -24.7 | –
13 | O=C(NCc1ccc(F)cc1)c1cc(C2CCCCN2C(=O)C2CCCCC2)on1 (stereo not drawn) | -14.1 | –
14 | COc1cc(OC)c(/C=C/c2ccnc3ccccc23)c(OC)c1 | -21.1 | –
15 | CCN(CC)c1ncnc2c1ncn2[C@H]1CN(Cc2cccs2)C[C@@H](CO)O1 | -4.26 | –
16 | Brc1ccc2nc(-c3ccccc3)c(Cc3ccccc3)n2c1 | -0.0366 | –
17 | Cc1cccc(-c2nnc(SC(C)C(=O)Nc3ccccc3)n2C)c1 (stereo not drawn) | -13.2 | –
18 | Cc1cccc(N2CCN(c3ccc(NC(=O)/C=C\C(=O)O)cc3)CC2)c1 | -0.657 | –
19 | CC1=C(C(=O)Nc2ccccc2)SCCO1 | -8.62 | –
20 | CC(=O)Nc1ccc(-c2csc(NC=C3C(=O)OC(C)(C)OC3=O)n2)cc1 | – | 4.47 µM (active)
21 | CCCNC(=O)C1(C)CCN1C(=O)Cc1ccc(-c2ccccc2)cc1 (stereo not drawn) | -8.6 | –
22 | CSc1nc(Nc2ccc(F)cc2)cc(-c2ccccc2)n1 | -18.6 | –
23 | CC(=O)c1cccc(-c2cnc3c(NC=O)cc(-c4cccc(C(=O)N(C)C)c4)cn23)c1 | -4.87 | –
24 | CN(C)C(=O)c1coc2nc3ccccc3nc12 | 31.2 | –
25 | CCCCCc1c(Cc2ccccc2)ncn1CCc1ccccc1OC | – | 1.41 µM (active)
26 | Cn1c(Nc2cccc(Cl)c2)nc2ccccc21 | -21.5 | –
27 | CC(C)n1cnc2c(Nc3cccc(Cl)c3)nc(N(CCO)CCCO)nc21 | – | 11.2 µM (active)

Row | SMILES | activity change, negative = inhibition [%] | Potency
28 | Cc1ccc(C)c(S(=O)(=O)N2CCN(c3ncnc4sccc34)CC2)c1 | – | 2.51 µM (active)
29 | Fc1ccc(N2CCN(Cc3ccc4c(c3)OCO4)CC2)cc1 | -5.26 | –
30 | C[C@]12CC[C@H](O)C[C@H]1CC[C@@H]1C2CC[C@]2(C)[C@@H](C3=CC(=O)OC3)[C@@H](O)C[C@]12O (stereo partly drawn) | – | 3.16 µM (active)
31 | COc1cccc(NC(=O)C2(C)CCN2Cc2ccccc2Cl)c1 (stereo not drawn) | -19.1 | –
32 | COC(=O)c1ccc2nc(-c3ccccc3)c(Cc3ccc(OC)cc3C)n2c1 | 1.02 | –
33 | Cc1oc2c(c1C(=O)N1CCOCC1)C(=O)c1ccccc1C2=O | – | 3.16 µM (active)
34 | COc1ccc(-c2ccc(C(=O)NCCN3CCOCC3)c3occc23)c(C)c1 | – | inactive
35 | CCCCC(=O)N/N=C/c1c(O)n(CC)c(=S)n(CC)c1=O | – | 12.6 µM (active)
36 | C#CCOCCOCCOCCNc1nc(N2CCN(C(=O)[C@H](C(C)C)n3cc(CCO)nn3)CC2)nc(N2CCN(C(=O)[C@H]([C@@H](C)CC)n3cc(CCCN=C(N)N)nn3)CC2)n1 | -7.34 | –
37 | CC(=O)c1cccc(-c2cnc3c(NC=O)cc(-c4ccc(N(C)C)cc4)cn23)c1 | 19.6 | –
38 | CN(C)C1=C2C=CC=CC2/C(=C2/C=Cc3ccccc32)C=C1 (stereo not drawn) | -11.3 | –
39 | COc1ccc(C2=Nc3ccccc3NC(=O)C2N(C(=O)c2cc3ccccc3[nH]2)c2ccccc2)cc1 (stereo not drawn) | 9.83 | –
40 | Cn1c(NN)nc2sc3c(c2c1=O)CCC3 | -13.9 | –
41 | CCOP(=O)(OCC)C(Cc1ccccc1)N=C(c1ccccc1)c1ccccc1 (stereo not drawn) | 11.1 | –
42 | COc1cccc(C(O)c2nc(-c3ccc(C)c(C)c3)cs2)c1 (stereo not drawn) | -9.02 | –
43 | CCCCCc1c(-c2ccc(OC)c(OC)c2)ncn1CCc1ccccc1OC | -25.2 | –
44 | O=[N+]([O-])c1ccc(F)cc1Oc1nc(-c2cccnc2)nc2ccccc12 | – | 5.01 µM (active)
45 | CN(Cc1ccccc1)c1ccc(/C=C/c2ccnc3ccccc23)cc1 | -10.8 | –
46 | COC(=O)C1CCCCN1Cc1ccc2c(c1)CN(Cc1cc(OC)c3c(c1)OCO3)CCO2 (stereo not drawn) | -4.65 | –
47 | Cc1ccc(S(=O)(=O)N2CCN(c3ncnc4ccccc34)CC2)cc1 | -26.6 | –
48 | CSc1ncc(Sc2ccccc2)c(C(=O)O)n1 | 2.49 | –
49 | Cc1cccc(C)c1NC(=O)C(c1cccc2ccccc12)n1c(=O)c(-c2ccco2)nc2ccccc21 (stereo not drawn) | -16.4 | –
50 | CCCCCNC(=O)Cc1ccc(OC)cc1 | -18.1 | –
51 | CC(C)(C)C1CCC(NC(=O)c2cnn3c2NC(=C2CC2)C=C3C(F)F)CC1 (stereo not drawn) | -29.1 | –
52 | CN1CCN(c2nc3c(c(=O)[nH]c(=O)n3C)n2Cc2cccc3ccccc23)CC1 | -21.5 | –
53 | COc1ccc(-c2cc3nc(NCCOc4ccccc4)ccn3n2)cc1 | -8.89 | –

From PubChem BioAssay AID720580 (National Center for Advancing Translational Sciences (NCATS), 2013)
